For 24 compounds, Potency results are on record in PubChem BioAssay (NCATS).

The test system of one test is MCC-13. Nature of the test: qHTS assay to identify novel small-molecules to repurpose for Merkel cell carcinoma treatment (AID 1296009). Also: nearly all actives have a fitted effect of over 60% in size. To be noted: MCC and control cell lines, CellTiter-Glo viability, 72 h; series mostly up to 46 µM. Put shortly:
(§1)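 CellTiter-Glo luminescence after 72 hr compound exposure at 37 degree celsius gave cell viability. Libraries NPC and MIPE were run as 8- and 11-point dose responses; RLUs normalized to DMSO (negative) and no-cell (cytotoxicity) controls.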

For another test, the system named is MCC-26. Described as above. To be noted: MCC and control cell lines, CellTiter-Glo viability, 72 h; series mostly up to 46 µM. Summed up:
as §1
A general note: In ATP-based viability assays light output follows the ATP content of the culture.

In a further test the test system is MKL-1. The test is described as above. To be noted: MCC and control cell lines, CellTiter-Glo viability, 72 h; series mostly up to 46 µM. Put shortly: as §1
The next test concerns UISO. Described as above. The conditions noted are these: MCC and control cell lines, CellTiter-Glo viability, 72 h; series mostly up to 46 µM. Put shortly:
as §1

The next test concerns WaGa. The test is described as above. The conditions noted are these: MCC and control cell lines, CellTiter-Glo viability, 72 h; series mostly up to 46 µM. Summed up: as §1
A further test relates to MKL-2. The test is described as above. The conditions noted are these: MCC and control cell lines, CellTiter-Glo viability, 72 h; series mostly up to 46 µM. Summed up: as §1
Another test concerns C33A. In words: Primary qHTS to identify gynecologic anti-cancer compounds using libraries of approved drugs and bioactive compounds (AID 1345084). Also: nearly all actives have a fitted effect of over 55% in size. The conditions noted are these: Gynecologic cancer cell panel viability, ATPlite luminescence, 48 h; series mostly up to 57.5 µM. Put shortly:
(§2)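 Measured: luminescence after ATPlite addition (15 min, RT). Exposure: 48 h, 37 C, 5% CO2.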
For orientation: Quantitative high-throughput screening tests each substance at several concentrations.

A further test relates to CASKI. The test is described as above. To be noted: Gynecologic cancer cell panel viability, ATPlite luminescence, 48 h; series mostly up to 57.5 µM. Summed up:
as §2

Inconclusive results are not listed. Calls of active or inactive are those of the source. Calls follow the shape of the dose curve; as a rule, active = well fitted curve in the direction sought with a large enough effect; inconclusive = small, poorly fitted or top-dose-only effect, or another doubt; inactive = no such curve, though single readings can be large; an effect the other way counts as inactive or inconclusive. Non-standard residues stand in square brackets, D forms with d. Residues, ends and D or L forms follow the SMILES beside them. *: point of attachment. Nva = CCC[C@H](N)C(=O)O; Cbz = O=C(OCc1ccccc1)*
Potency is read from the fitted curve at half-maximal effect.

In the case of `CC(C=CC=C(C)C=CC1=C(C)CCCC1(C)C)=CC=CC=C(C)C=CC=C(C)C=CC1=C(C)CCCC1(C)C`, the Potency entry in the test on MCC-13, in the test with MCC-26, in the test on MKL-1 and with UISO was “inactive” in each case.
Consider `CC(Cc1ccc(O)c(O)c1)(NN)C(=O)O` (stereo unspecified), for which the Potency result in the test with MCC-13, in the test with MCC-26, in the test on MKL-1, in the test with UISO and with WaGa was “inactive” in each case.
Regarding `COc1cc2c(cc1OC)[C@@H]1C(=O)c3ccc4c(c3O[C@@H]1CO2)C=CC(C)(C)O4`, the Potency entry in the test on MCC-13 and in the test on MCC-26 was “inactive” each time. The Potency with MKL-1 was 1.87 µM (active); in the test on MKL-2, 0.935 µM (active); in the test with WaGa, 0.662 µM (active).
Consider `C[C@@H](NCc1cc2ccccc2[nH]1)c1cccc2ccccc12`, for which the Potency entry in the test with MCC-13, in the test with MCC-26, with MKL-1, in the test on MKL-2, in the test with UISO and in the test with WaGa was “inactive” each time.
Consider `CCC[C@@H](C=O)NC(=O)[C@H](CC(C)C)NC(=O)[C@H](CC(C)C)NC(=O)OCc1ccccc1` (Cbz-Leu-Leu-[Nva]-aldehyde), for which the Potency is 3.32 µM (active) with MCC-13; 3.32 µM (active) in the test on MCC-26; 1.32 µM (active) in the test with MKL-1; 0.833 µM (active) in the test with MKL-2; 2.64 µM (active) in the test with UISO; 0.833 µM (active) with WaGa.
Regarding `Cc1cnc(Nc2ccc(N3CCN(C)CC3)cc2)nc1Nc1cccc(S(=O)(=O)NC(C)(C)C)c1`, the Potency in the test with MCC-13 is 16.6 µM (active); in the test on MCC-26, 8.33 µM (active); with MKL-1, 10.5 µM (active); with MKL-2 it was 10.5 µM (active); with WaGa, 11.8 µM (active).
Consider `C=C1CCC2[C@](C)(CO)C(O)CC[C@]2(C)C1CC=C1C(=O)OCC1O` (stereo partly specified), for which the Potency result in the test on MCC-13, with MCC-26, in the test on MKL-1, in the test on MKL-2, in the test with UISO and in the test with WaGa was “inactive” in each case.
With `Cc1onc(-c2ccccc2)c1C(=O)N[C@@H]1C(=O)N2[C@@H](C(=O)O)C(C)(C)S[C@@H]12`, the Potency entry in the test with MCC-13, in the test on MCC-26, in the test on MKL-1, in the test on UISO and in the test on WaGa was “inactive” throughout.
As for `C#C[C@]1(O)CC[C@@H]2[C@@H]3CCc4cc(O)ccc4[C@H]3CC[C@@]21C`, the Potency result in the test on MCC-13, with MCC-26, in the test on MKL-1 and with WaGa was “inactive” throughout.
`CCOC(=O)[C@@H](N)Cc1ccc(-c2cc(O[C@H](c3ccc(Cl)cc3-n3ccc(C)n3)C(F)(F)F)nc(N)n2)cc1`: the Potency result in the test on MCC-13, in the test with MCC-26, with MKL-1, in the test on UISO, with WaGa and with C33A was “inactive” each time. In the test on CASKI, the Potency result was “inactive”.
Consider `C[N+]1(C)[C@@H]2C[C@@H](OC(=O)C(O)(c3cccs3)c3cccs3)C[C@H]1[C@@H]1O[C@@H]12`, for which the Potency entry in the test on MCC-13, in the test on MCC-26, with MKL-1, in the test on MKL-2, in the test with UISO and with WaGa was “inactive” throughout. Further, the Potency result with C33A and in the test with CASKI was “inactive” throughout.
Consider `Cc1ccccc1C(=O)Nc1ccc(C(=O)N2CCCC(O)c3cc(Cl)ccc32)c(C)c1` (stereo unspecified), for which the Potency result in the test with MCC-13, in the test on MCC-26, with MKL-1, with MKL-2, in the test on UISO and in the test with WaGa was “inactive” in each case. Further, the Potency entry in the test on C33A and in the test with CASKI was “inactive” throughout.
Turning to `Cc1coc2c1C(=O)C(=O)c1c-2ccc2c(C)cccc12`, the Potency entry in the test on MCC-13, in the test with MCC-26, in the test with MKL-1, in the test with MKL-2, with WaGa and in the test with CASKI was “inactive” in each case.
Turning to `CN(C)CC[C@H](c1ccc(Cl)cc1)c1ccccn1`, the Potency result in the test on MCC-13, in the test with MCC-26, with MKL-1, in the test on MKL-2, with UISO and with WaGa was “inactive” each time.
In the case of `O=C(O)C=Cc1ccc(Cn2ccnc2)cc1`, the Potency result with MCC-13, in the test with MCC-26, in the test on MKL-1, in the test on MKL-2, with UISO and in the test with WaGa was “inactive” in each case.
As to `COc1cc(C)c(C=CC(C)=CC=CC(C)=CC(=O)O)c(C)c1C`, the Potency result with MCC-13, in the test on MCC-26, in the test with MKL-1, with UISO and with WaGa was “inactive” each time.
On to `Nc1ccc(C(=O)Nc2cccc(-c3nc(N4CCOCC4)c4oc5ncccc5c4n3)c2)cn1`, for which the Potency result in the test on MCC-13, in the test with MCC-26, in the test with MKL-1, in the test with MKL-2 and in the test on UISO was “inactive” throughout. Also, in the test on CASKI, the Potency was 14.1 µM (active).
Regarding `CCC[C@H]1C[C@H](C(=O)N[C@@H]([C@@H]2O[C@@H](SC)[C@@H](O)[C@@H](O)[C@@H]2O)[C@H](C)Cl)N(C)C1`, the Potency result with MCC-13, in the test on MCC-26, in the test on MKL-1, with MKL-2, with UISO and with WaGa was “inactive” in each case. Besides, the Potency result in the test on C33A and in the test on CASKI was “inactive” each time.
In the case of `CCN(C(=O)c1c(O)c2c(Cl)cccc2n(C)c1=O)c1ccccc1`, the Potency result with MCC-13, in the test on MCC-26, with MKL-1, with MKL-2 and in the test with WaGa was “inactive” in each case.
On to `CCc1cc(C(C)=NOCc2ccc(C3CCCCC3)c(C(F)(F)F)c2)ccc1CN1CC(C(=O)O)C1`, for which the Potency entry with MCC-13, in the test on MCC-26, in the test with MKL-1 and in the test with WaGa was “inactive” each time. In the test with MKL-2, the Potency was 6.62 µM (active).
Consider `Nc1cccc2c1C(=O)N(C1CCC(=O)NC1=O)C2=O` (stereo unspecified), for which the Potency result in the test with MCC-13, in the test on MCC-26, in the test on MKL-1, in the test with MKL-2, in the test on UISO and with WaGa was “inactive” in each case.
For the compound `CC(=O)OC[C@@H]1O[C@@H](n2ccc(=O)[nH]c2=O)[C@H](OC(C)=O)[C@H]1OC(C)=O`, the Potency result in the test on MCC-13, in the test on MCC-26, in the test on MKL-1, in the test on UISO and in the test on WaGa was “inactive” each time.
Take `O=C(NCc1ccccc1)[C@H](Cc1ccccc1)NC(=O)[C@@H]1O[C@@H]1C(=O)NCCc1ccc(O)cc1`: the Potency entry in the test with MCC-13, in the test on MCC-26, in the test with MKL-1 and in the test on UISO was “inactive” throughout.
As to `CCCCCCCCCCCC(CC1OC(=O)C1CCCCCC)OC(=O)C(CC(C)C)NC=O` (stereo unspecified), the Potency entry in the test with MCC-13, with MCC-26, in the test with MKL-1, in the test with UISO and with WaGa was “inactive” throughout.
